High-throughput results: PubChem, National Center for Advancing Translational Sciences (NCATS)
ALDH1A1 inh – inhibitors of human aldehyde dehydrogenase 1A1; P00352; Purified ALDH1A1, NADH fluorescence, propionaldehyde substrate; Potency, µM (series often up to 75.3 µM), for the others: top-dose activity, negative = inhibition, most hits filed as inhibitors; 220,000 tested, 7.3% active; AID 1030;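 also: potency is read from the fitted curve at half-maximal effect; plate controls were no enzyme wells and a reference inhibitor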
Target sequence (P00352 whole entry, looked up): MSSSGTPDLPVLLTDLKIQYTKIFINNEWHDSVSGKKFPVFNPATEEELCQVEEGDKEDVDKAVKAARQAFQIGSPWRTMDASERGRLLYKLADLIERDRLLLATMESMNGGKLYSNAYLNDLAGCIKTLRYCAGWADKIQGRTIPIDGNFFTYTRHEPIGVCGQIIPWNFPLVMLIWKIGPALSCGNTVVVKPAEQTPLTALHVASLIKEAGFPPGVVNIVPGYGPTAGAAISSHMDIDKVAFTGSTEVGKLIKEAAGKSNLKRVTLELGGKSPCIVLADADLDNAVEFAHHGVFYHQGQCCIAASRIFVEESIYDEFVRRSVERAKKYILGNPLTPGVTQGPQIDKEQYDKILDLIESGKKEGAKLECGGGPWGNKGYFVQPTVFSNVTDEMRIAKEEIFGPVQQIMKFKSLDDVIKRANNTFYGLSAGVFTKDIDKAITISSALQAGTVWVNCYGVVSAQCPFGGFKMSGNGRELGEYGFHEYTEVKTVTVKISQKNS
PNC inhibitor – blocks assembly of the perinucleolar compartment | 140,000 tested, 3.1% active | activity change (PNC), negative = inhibition, % at 10 µM | PC3M PTB-GFP, PNC prevalence imaging, 16 h; hits give low values;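 active = readout at or below -70, meaning at least 70% loss of cells showing the perinucleolar compartment, a nuclear body marking cancer cells; inconclusive = readout between -30 and a set limit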;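 also: plate controls were DMSO wells for no effect and camptothecin positive control wells for full effect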
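PC3M cells stably expressing PTB-GFP, 750–1000 cells/well, treated 16 h at 37 °C with compound (23 nl of library stock), in duplicate. After paraformaldehyde fixation and Hoechst stain, imaged at 20x; PNC prevalence scored by image analysis.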
HPGD inh – inhibitors of human 15-hydroxyprostaglandin dehydrogenase (HPGD); P15428; purified HPGD, NADH fluorescence kinetic, PGE2 substrate; Potency, µM, for the others: at the top dose activity change, negative = inhibition, most hits filed as inhibitors; 150,000 tested, 4.3% active; AID 894; also: potency is read from the fitted curve at half-maximal effect
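NADH formation kinetics: reaction with 30 uM PGE2 and 1 mM NAD+ (final), 20 nM enzyme, Tris-HCl pH 8 with Tween 20, after 15 min compound preincubation at room temperature. Fluorescence change, last versus first of five reads.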
An asterisk follows results filed as active; ? = inconclusive; . = no result shown; [ ] = dose if it differs, or a comment. This is a sample that favours compounds with a hit; in the whole collection about 11% have one here. Unless noted, calls follow the shape of the dose curve; as a rule, active = well fitted inhibition curve with a large enough effect (not every such curve was filed as active); inconclusive = small, poorly fitted or top-dose-only effect, or another doubt; inactive = no such curve, though single readings can be large or run the other way. Unless noted, % is scaled to controls: 0 for no effect and ±100 for the full control effect.

SMILES	ALDH1A1 inh	PNC inhibitor	HPGD inh
O=C(CSc1nnc(Cn2nnc(-c3ccccc3)n2)n1-c1ccccc1)Nc1ccccc1	4.5µM*	?	-7%
O=C(C1Cc2ccccc2CN1S(=O)(=O)c1cccs1)N1CCCCCC1 (stereo unspecified)	-13%	?	-12%
O=C(C(Cc1ccccc1)n1cccc1)N1CCN(Cc2ccccc2)CC1 (stereo unspecified)	?	13	-1%
O=C(c1ccco1)N1CCN(C(c2ccccc2F)c2nnnn2CC2CCCO2)CC1 (stereo unspecified)	?	1	-10%
Cc1ccc(Cn2cc(/C=N/Nc3ccc([N+](=O)[O-])cn3)c3ccccc32)cc1	10µM*	?	-16%
Nc1c(N2CCCCC2)c2ccccc2oc1=O	-1%	.	.
CCCCCn1c(N2CCC(C(N)=O)CC2)nc2c1c(=O)[nH]c(=O)n2C	6%	-6	-2%
CC(=O)c1ccc(OCC(C)C)c(CC(C(N)=O)C(N)=O)c1	10%	19	-10%
C=CCN(CC=C)C(=O)C1CCC(C(=O)N(CC=C)CC=C)CC1 (stereo unspecified)	-2%	-88*	-11%
Cc1c(/C=N/NC(=O)c2sc3ccccc3c2Cl)cnn1C	20µM*	-26	-20%
O=S(=O)(c1ccc2oc(=S)[nH]c2c1)N1CCCCC1	20µM*	.	.
CCCS(=O)(=O)c1nc(S(=O)(=O)c2ccc(C)cc2)c(NCc2ccccn2)s1	14µM*	.	.
CC(C)NC(=O)NC(=O)CSc1nnc(COc2ccccc2Cl)o1	0%	9	-5%
COC(=O)c1c(C)[nH]c(C(=O)CSc2ccc(Cl)cc2)c1C	5%	-16	-8%
O=C(NCSc1ccnc(SCNC(=O)c2ccc(F)cc2)n1)c1ccc(F)cc1	?	-97*	22µM*
Cc1ccc2cc(CN(Cc3ccco3)C(=S)NCC3CCCO3)c(=O)[nH]c2c1 (stereo unspecified)	-8%	.	.
CC(=O)N1CCN(CC(=O)Nc2ccccc2Sc2ccc(Cl)cc2)CC1	?	?	7%
CC(=O)Nc1ccc(S(=O)(=O)NCc2cccnc2)cc1	5%	9	-3%
O=C(c1ccccc1)c1c[nH]c(C(=O)NCCCn2ccnc2)c1	-2%	-27	-9%
Cc1cc(C)c(NC(=O)CSc2nccn2C)c(C)c1	-7%	-17	6.3µM*
CCCCSc1nc2c(cc1C#N)CCC2	?	34	-13%
Cc1ccc2c(c1)Oc1ccc(NC(=O)CCl)cc1C(=O)N2	11µM*	.	.
CCCc1ccc(Oc2c(-c3ccc(O)c(C)c3O)n[nH]c2C)cc1	1%	?	-9%
O=C(CC(c1ccco1)C1CCCCC1=O)c1ccco1 (stereo unspecified)	25µM*	11	-1%
NC(=O)c1sc2nc3c(c(-c4ccco4)c2c1N)CCC3	-12%	?	-23%
SMILES	ALDH1A1 inh	PNC inhibitor	HPGD inh
CCc1ccc(NS(=O)(=O)c2ccc(Cl)cc2OC)cc1	1%	.	-10%
CCCCN1Cc2cc(C(=O)c3cc(OC)ccc3O)cnc2NC1=O	?	?	-24%
COCCn1nnnc1CN1CCOCC1	-4%	-11	-8%
Cc1sc2c(c1C)CN(Cc1ccncc1)CN2C(=O)c1ccco1	25µM*	-18	-22%
CCc1ccc(Nc2nnc(SCC(=O)Nc3cccnc3Cl)s2)cc1	-7%	54	.
Cc1[nH]n(-c2c(Cl)cc(Cl)cc2Cl)c(=O)c1C=Nc1ccc(S(=O)(=O)N2CCOCC2)cc1	-1%	?	-11%
C/C(Cn1cnc([N+](=O)[O-])n1)=N\NC(=O)c1ccc(Br)cc1	14µM*	5	-12%
Cc1oc2c(c1C(=O)Nc1ccc(C(=O)O)cc1)CCCC2	9%	-26	-8%
COC1C[C@@H](O[C@@H]2C(C)C(=O)OC(C)C(C)[C@H](OC(C)=O)C(C)C(=O)[C@@]3(CO3)CC(C)C(OC3OC(C)CC(N(C)C)[C@H]3OC(C)=O)C2C)OC(C)[C@@H]1OC(C)=O (stereo partly specified)	-6%	.	2%
Cc1oc2cc(O)ccc2c(=O)c1N1C(=O)c2ccccc2C1=O	1%	38	.
